Assay results from PubChem BioAssay (NCATS).
Results filed as inconclusive are left out. Activity calls are given as the source filed them. The call rests on the fitted dose curve; in most records, active means well fitted curve in the direction sought with a large enough effect; inconclusive means small, poorly fitted or top-dose-only effect, or another doubt; inactive means no such curve, though single readings can be large; an effect the other way counts as inactive or inconclusive. Where a SMILES comes first, the peptide text is derived from it. Bridges are numbered along the chain shown (N, C = ends). [ ]: non-standard residue; d: D form. NMeY = CN[CH](Cc1ccc(O)cc1)C(=O)O

Assays:
[1] = biological target: Glutathione peroxidase 1 (Homo sapiens) (UniProt P07203); test: Primary qHTS Assay for Inhibitors of Recombinant Selenoprotein Glutathione Peroxidase 1 (GPX1) (AID 1845191); further: nearly all actives have a fitted effect of over 65% in size; on activity, negative = inhibition: on the % scale 0 is the no-effect control and ±100 the full control effect
How it was run: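 Recombinant GPX1 (10 nM final) was preincubated with compound for 30 min at room temperature, then reacted with 1 mM GSH, 0.5 mM CHP, 0.5 mM NADPH and 100 nM glutathione reductase; NADPH fluorescence (340/450 nm) was read at 0 and 15 min.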

[2] = biological target: Phospholipid hydroperoxide glutathione peroxidase GPX4 (Homo sapiens) (UniProt P36969); test: Primary qHTS Assay for Inhibitors of Recombinant Selenoprotein Glutathione Peroxidase 4 (GPX4) (AID 1845192); further: nearly all actives have a fitted effect of over 65% in size; on activity change, negative = inhibition: series mostly up to about 50 µM; on the % scale 0 is the no-effect control and ±100 the full control effect
How it was run: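 GR-coupled readout: 100 nM GR, 1 mM GSH, 0.5 mM NADPH; NADPH fluorescence (ex 340/em 450 nm) read at t=0 and after 15 min RT. GPX4 200 nM, preincubated 30 min with compound; substrate 0.5 mM CHP.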

[3] = biological target: Luciferin 4-monooxygenase (Photinus pyralis) (UniProt P08659); test: Primary firefly luciferase (FLuc) qHTS assay for identification of artifact compounds. (AID 1845220); further: nearly all actives have a fitted effect of over 60% in size;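 on activity change, negative = inhibition: series mostly up to about 54 µM; plate controls were DMSO vehicle for no effect and no enzyme for full effect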
How it was run: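 qHTS, 15 min compound preincubation with substrate (10 uM luciferin, 10 uM ATP) at RT, then 10 nM FLuc; 5 min; luminescence; % inhibition vs no-enzyme/DMSO controls, 4-parameter Hill fit.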

[4] = Primary fluorescence-based thiol-reactive (MSTI) qHTS assay for identification of artifact compounds. (AID 1845221); further: nearly all actives have a fitted effect of over 65% in size; further: potency means the concentration at half of the fitted maximal effect;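 on activity change, negative = thiol reactive: series mostly up to about 54 µM; thiol-reactive compounds lower the probe fluorescence signal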
How it was run: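 Compounds were incubated 1 h at room temperature in the dark with the MSTI probe (4 uM) in PBS pH 7.4, 2% DMSO. Signals were normalized between Acetyl-MSTI and MSTI.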

[5] = system: Nanoluciferase (engineered Oplophorus gracilirostris luciferase); test: Primary Nanoluciferase (NLuc) qHTS assay for identification of artifact compounds. (AID 1845222);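 further: series mostly up to about 54 µM; 0% = DMSO and -100% = no enzyme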
How it was run: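 Luminescence read-out of secreted NLuc in S16 cell conditioned medium (1:55); compounds tested with 15 min RT preincubation, then Nano-Glo substrate 1:100, 5 min. % inhibition vs no-enzyme and DMSO controls, 4-parameter Hill fit.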

[6] = Primary redox qHTS assay for identification of artifact compounds. (AID 1845223);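 further: 0% = DMSO and 100% = reference compound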
How it was run: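 Amplex Red (25 uM) and HRP (250 mU/mL) in HBSS, with compounds for 15 min, then 250 uM DTT for 30 min, room temperature, dark. Fluorescence 525/598 nm read; normalized to DMSO and 10 uM DA3003; Hill fit.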

Chain of Phospholipid hydroperoxide glutathione peroxidase GPX4 (Homo sapiens) (P36969 whole entry, looked up): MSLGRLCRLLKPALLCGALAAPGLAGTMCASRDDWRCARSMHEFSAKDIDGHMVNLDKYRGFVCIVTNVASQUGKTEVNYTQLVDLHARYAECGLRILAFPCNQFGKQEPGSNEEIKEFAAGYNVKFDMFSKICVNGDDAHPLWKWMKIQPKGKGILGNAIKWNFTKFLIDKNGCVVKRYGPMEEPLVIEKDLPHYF
Chain of Glutathione peroxidase 1 (Homo sapiens) (P07203 whole entry, looked up): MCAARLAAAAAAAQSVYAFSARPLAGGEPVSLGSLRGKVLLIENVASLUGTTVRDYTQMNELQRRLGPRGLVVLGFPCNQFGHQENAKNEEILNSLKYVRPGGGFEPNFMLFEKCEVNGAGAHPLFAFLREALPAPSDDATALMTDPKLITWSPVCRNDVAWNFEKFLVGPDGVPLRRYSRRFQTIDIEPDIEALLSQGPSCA

Cc1cc(-c2cc(O)ccc2Cl)cc2nnc(Nc3ccc(OCCN4CCCC4)cc3)nc12
inactive: Potency [1] | Potency [2] | Potency [3] | Potency [5] | Potency [6]
active: Potency [4] 3770 nM

C[C@@H]1O[C@@H](O[C@H]2[C@@H]3C=CO[C@@H](O[C@@H]4O[C@H](CO)[C@@H](O)[C@H](O)[C@H]4O)[C@@H]3[C@@]3(CO)O[C@@H]23)[C@H](OC(=O)/C=C/c2ccc(O)c(O)c2)[C@H](O)[C@H]1O
inactive: Potency [1] | Potency [2] | Potency [3] | Potency [5] | Potency [6]
active: Potency [4] 793 nM

NC(=O)c1cnc(NCCc2ccc(O)c(Cl)c2)nc1NCc1ccccc1
inactive: Potency [1] | Potency [2] | Potency [3] | Potency [4] | Potency [5] | Potency [6]

O=C(/C=C/c1ccc(O)cc1)N[C@@H](Cc1ccc(O)cc1)C(=O)O
inactive: Potency [1] | Potency [2] | Potency [3] | Potency [5] | Potency [6]
active: Potency [4] 7360 nM

CC(=O)N[C@H]1[C@H](O[C@H]2CC[C@@]3(C)C(CC[C@]4(C)C3CC=C3C5CC(C)(C)CC[C@]5(C(=O)O)[C@H](O)C[C@]34C)C2(C)C)O[C@H](CO[C@@H]2OC[C@H](O)[C@H](O)[C@H]2O[C@@H]2OC[C@@H](O)[C@H](O)[C@H]2O)[C@@H](O)[C@@H]1O (stereo not given in full)
inactive: Potency [1] | Potency [2] | activity change, negative = inhibition [3] -1.17% [at 11.6 µM] | activity change, negative = thiol reactive [4] 85% [at 11.5 µM] | activity, negative = inhibition [5] 0% [at 11.6 µM] | redox activity (% of DA3003) [6] 8.12% [at 11.5 µM]

CC(C)C(C(=O)N(C)C(C)C(N)=O)N(C)C(=O)C1CCCN1C(=O)/C=C/C=C/C(O)C(C)O (stereo not given)
inactive: Potency [1] | Potency [2] | Potency [3] | Potency [4] | Potency [5] | Potency [6]

O=C(Cc1ccc(-c2ccccc2)cc1)NC1CCC1
inactive: Potency [1] | Potency [2] | Potency [3] | Potency [4] | Potency [5] | Potency [6]

Nc1nc2c(c(=O)[nH]1)C[C@@H](CCc1ccc(C(=O)N[C@@H](CCC(=O)O)C(=O)O)cc1)CN2
inactive: Potency [1] | Potency [2] | Potency [3] | Potency [4] | Potency [5] | Potency [6]

CO[C@H]1/C=C/[C@@](C)(O)/C=C/C(=O)O[C@H](C)[C@@H](C)CC/C=C/1C
inactive: Potency [1] | Potency [2] | Potency [3] | Potency [4] | Potency [5] | Potency [6]

CC(=O)O[C@@H]1[C@H](O)[C@@H](O[C@@H]2O[C@@H](C)[C@H](O[C@@H]3OC[C@@H](O)[C@H](O[C@@H]4OC[C@@H](O)[C@H](O)[C@H]4O)[C@H]3O)[C@@H](O[C@@H]3O[C@H](CO)[C@@H](O)[C@H](O)[C@H]3O)[C@H]2O)[C@H](OC(=O)[C@]23CCC(C)(C)C[C@H]2C2=CCC4[C@@]5(C)CC[C@H](O[C@@H]6O[C@H](C(=O)O)[C@@H](O)[C@H](O[C@@H]7OC[C@@H](O)[C@H](O)[C@H]7O)[C@H]6O[C@@H]6O[C@H](CO)[C@H](O)[C@H](O)[C@H]6O)[C@@](C)(C=O)C5CC[C@@]4(C)[C@]2(C)CC3)O[C@@H]1C (stereo not given in full)
inactive: activity, negative = inhibition [1] -4.56% [at 9.52 µM] | activity change, negative = inhibition [2] 2.64% [at 9.73 µM] | activity change, negative = inhibition [3] 3.61% [at 6.45 µM] | activity change, negative = thiol reactive [4] 306% [at 6.41 µM] | activity, negative = inhibition [5] 0% [at 6.45 µM] | redox activity (% of DA3003) [6] -0.0347% [at 6.41 µM]

Cc1cccc(S(=O)(=O)N2CCC[C@@H]2CCN2CCC(C)CC2)c1
inactive: Potency [1] | Potency [2] | Potency [3] | Potency [4] | Potency [5] | Potency [6]

CC1CC2OC3(OC2C(C)(C)O)C1C1(C)CCC24CC25CCC(O[C@@H]2OC[C@@H](O)[C@H](O)[C@H]2O)C(C)(C)C5CC=C4C1(C)C3O (stereo not given in full)
inactive: Potency [1] | Potency [2] | Potency [3] | Potency [4] | Potency [5] | Potency [6]

COC(=O)C1=COC(O[C@@H]2O[C@H](CO)[C@@H](O)[C@H](O)[C@H]2O)[C@H]2[C@@H]1[C@H](OC(=O)CCc1ccc(O)cc1)C[C@]2(C)O (stereo not given in full)
inactive: Potency [1] | Potency [2] | Potency [3] | Potency [4] | Potency [5] | Potency [6]

C=C(C)C1CC[C@]2(C(=O)O)CC[C@]3(C(=O)O)[C@H](CCC4[C@@]5(C)CC[C@H](O)C(C)(C)C5CC[C@]43C)C12 (stereo not given in full)
inactive: Potency [1] | Potency [2] | Potency [3] | Potency [4] | Potency [5] | Potency [6]

CC1=CCC2C(C)(C)CCC[C@]2(C)[C@@]12CC[C@](C)(CC(=O)O)O2 (stereo not given in full)
inactive: Potency [1] | Potency [2] | Potency [3] | Potency [4] | Potency [5] | Potency [6]

O=C(CCc1nnc2n(Cc3ccc(Cl)cc3)c(=O)c3ccccc3n12)NCCC1=CCCCC1
inactive: Potency [1] | Potency [2] | Potency [3] | Potency [4] | Potency [5] | Potency [6]

O=C(NCC(O)CO)c1ccncc1Nc1ccc(I)cc1F (stereo not given)
inactive: Potency [1] | Potency [2] | Potency [3] | Potency [4] | Potency [5] | Potency [6]

CN1C2CCC1CC(OC(=O)[C@H](CO)c1ccccc1)C2 (stereo not given in full)
inactive: Potency [1] | Potency [2] | Potency [3] | Potency [4] | Potency [5] | Potency [6]

CCC(C)C1NC(=O)C2CCCN2C(=O)C(NC(C)=O)C(C)OC(=O)C(Cc2ccc(OC)cc2)N(C)C(=O)C2CCCN2C(=O)C(C(C)C)NC1=O (stereo not given) (Ac-TPIVP[NMeY](Me); ester 1-C; configuration not given here)
inactive: Potency [1] | Potency [2] | Potency [3] | Potency [4] | Potency [5] | Potency [6]

CC1=C(C(=O)O)/C(=C/CO[C@@H]2O[C@H](COC(=O)/C=C/c3ccc(O)cc3)[C@@H](O)[C@H](O)[C@H]2O)C(O)C1 (stereo not given in full)
inactive: Potency [1] | Potency [2] | Potency [3] | Potency [5] | Potency [6]
active: Potency [4] 1460 nM
